Inconclusive results are not listed. A number with no mark means an inactive call. Active and inactive are the calls of the source. Calls come from the whole dose curve; as a rule, active = well fitted cell-killing curve with a large enough effect; inconclusive = small, poorly fitted or top-dose-only effect, or effect the other way; inactive = flat fitted curve, though single readings scatter.

Assay in all cases: Primary qHTS to identify gynecologic anti-cancer compounds using libraries of approved drugs and bioactive compounds (AID 1345084); note: nearly all actives have a fitted effect of over 55% in size
Conditions in all cases: Gynecologic cancer cell panel viability, ATPlite luminescence, 48 h; series mostly up to 57.5 µM

In one experiment the test system is SKOV3. The gist of the method:
(§1)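 Cells, 1,000 per well, were allowed to settle for 16 h at 37 C before compound addition. Five concentrations were tested for 48 h, and viability was read by ATPlite luminescence after 15 min at room temperature.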

A further experiment relates to Tov-21-G. A digest of the protocol: as §1
The test system of a further experiment is Tov112D. A digest of the protocol:
as §1
% is set by controls: 0 for no effect and ±100 for the full control effect; potency is the fitted concentration of half-maximal effect.

Consider `CCOc1ccc(-n2c([C@@H](C)N(Cc3cccnc3)C(=O)Cc3ccc(OC(F)(F)F)cc3)nc3ncccc3c2=O)cc1`, for which the Potency result in the experiment on SKOV3, in the experiment with Tov-21-G and with Tov112D was “inactive” in each case.
Take `Cc1cc(C(=O)Cn2cc(C#N)ccc2=O)c(C)n1Cc1ccccc1`: the Potency entry with SKOV3, in the experiment with Tov-21-G and with Tov112D was “inactive” in each case.
Turning to `C[C@@H]1O[C@@H](O[C@H]2[C@H](OC(=O)[C@]34CCC(C)(C)C[C@H]3C3=CCC5[C@@]6(C)C[C@H](O)[C@H](O[C@@H]7O[C@H](C(=O)O)[C@@H](O)[C@H](O)[C@H]7O)[C@@](C)(CO)C6[C@H](O)C[C@@]5(C)[C@]3(C)C[C@H]4O)O[C@@H](CO)[C@@H]2O)[C@H](O)[C@H](O)[C@H]1O[C@@H]1OC[C@@H](O)[C@H](O[C@H]2OC[C@](O)(CO)[C@H]2O)[C@H]1O` (stereo partly drawn), the values for the activity change, negative = cytotoxicity with SKOV3, in the experiment on Tov-21-G and in the experiment with Tov112D were -5.43% [at 6.55 µM], -13.8% [at 6.55 µM] and -1.13% [at 6.55 µM], respectively.
Turning to `O=S(=O)(c1ccc(Cl)cc1)N1CCN(c2ccnc3cc(Cl)ccc23)CC1`, the Potency entry in the experiment with SKOV3, with Tov-21-G and with Tov112D was “inactive” in each case.
Turning to `OC1CCC(Nc2nc(-c3ccccc3)nc3[nH]ccc23)CC1` (stereo not drawn), the Potency entry in the experiment on SKOV3, in the experiment on Tov-21-G and with Tov112D was “inactive” throughout.
As to `COC(=O)c1ccc(N2CCN(C)CC2)c(NC(=O)c2cccc(OC)c2)c1`, the Potency result in the experiment with SKOV3, with Tov-21-G and with Tov112D was “inactive” throughout.
Consider `CC(C)/C=C1\NC(=O)C(C(C)C)n2c1nc1ccccc1c2=O` (stereo not drawn), for which the Potency entry in the experiment on SKOV3, in the experiment with Tov-21-G and with Tov112D was “inactive” in each case.
Consider `Cc1cc(C)c(S(=O)(=O)n2cc(C)cc2C)c(C)c1`, for which the Potency entry in the experiment on SKOV3, with Tov-21-G and with Tov112D was “inactive” each time.
With `CCOC(=O)c1ccc(OCCC2CCN(c3ccc(C)nn3)CC2)cc1`, the Potency result in the experiment with SKOV3, in the experiment with Tov-21-G and in the experiment on Tov112D was “inactive” in each case.
As for `O=C(N[C@H]1CCN(C(=O)c2cc(C(F)(F)F)cc(C(F)(F)F)c2)[C@H](Cc2ccc(Cl)cc2)C1)c1ccnc2ccccc12`, the Potency entry in the experiment on SKOV3, in the experiment on Tov-21-G and in the experiment on Tov112D was “inactive” throughout.
In the case of `CC[C@@H](Nc1c(Nc2cccc(C(=O)N(C)C)c2O)c(=O)c1=O)c1cc(C(C)C)co1`, the Potency result with SKOV3, in the experiment on Tov-21-G and in the experiment on Tov112D was “inactive” throughout.
For the molecule `COc1ccccc1-c1ccc(-c2cn(C(=O)N3CCCCC3Cc3ccccc3)nn2)cc1` (stereo not drawn), the Potency result in the experiment on SKOV3, with Tov-21-G and in the experiment with Tov112D was “inactive” in each case.
For the molecule `N#Cc1ccc(Nc2nc(-c3ccc(O)cc3O)cs2)cc1C(F)(F)F`, the Potency was 8.91 µM (active) with SKOV3, 5.01 µM (active) in the experiment with Tov-21-G and 7.94 µM (active) with Tov112D.
With `CC(=O)OC1CC(O)(C(C)C)C2C(OC(=O)c3ccc(O)cc3)C=C(C)C(=O)CC12C` (stereo not drawn), the Potency entry in the experiment with SKOV3, with Tov-21-G and in the experiment with Tov112D was “inactive” each time.
Regarding `C/C=C(\C)C(=O)OC1C(C)C2(O)C(C=C(CO)CC3(O)C(=O)C(C)=CC32)C2C(C)(C)C12OC(C)=O` (stereo not drawn), the Potency entry with SKOV3, with Tov-21-G and in the experiment on Tov112D was “inactive” throughout.
With `C=C(C(=O)O)[C@@H]1CC=C(CCC(C)=O)[C@@H](C)CC1`, the Potency entry in the experiment with SKOV3, in the experiment with Tov-21-G and with Tov112D was “inactive” in each case.
Take `COc1ccc(N(C(=O)Nc2c(C)cccc2C)c2cc(Nc3ccc(N4CCN(C)CC4)cc3)ncn2)c(OC)c1`: the Potency is 25.1 µM (active) in the experiment with SKOV3 and 12.6 µM (active) with Tov-21-G. The Potency entry in the experiment on Tov112D is “inactive”.
`COc1ccc([C@H](Cc2ccncc2)c2ccccc2)cc1OC1CCCC1`: the Potency entry with SKOV3, with Tov-21-G and with Tov112D was “inactive” in each case.
As to `CC(O)C(C)n1ncn(-c2ccc(N3CCN(c4ccc(OCC5COC(Cn6cncn6)(c6ccc(Cl)cc6Cl)O5)cc4)CC3)cc2)c1=O` (stereo not drawn), the Potency result with SKOV3, with Tov-21-G and in the experiment on Tov112D was “inactive” throughout.
In the case of `Cc1cccc(C#Cc2cc(F)cc(C#N)c2)n1`, the Potency result in the experiment with SKOV3, in the experiment with Tov-21-G and with Tov112D was “inactive” throughout.
For the molecule `CCOc1ccc(-n2c(C(C)N(Cc3cccnc3)C(=O)Cc3ccc(F)c(C(F)(F)F)c3)nc3ncccc3c2=O)cc1` (stereo not drawn), the Potency result with SKOV3, in the experiment with Tov-21-G and in the experiment on Tov112D was “inactive” each time.
On to `COC(=O)c1cc2c(C(F)(F)F)cc(-c3ccccc3)cc2n1O`, for which the Potency result with SKOV3, in the experiment on Tov-21-G and with Tov112D was “inactive” throughout.
As for `C#CC(=O)N(c1ccc(OC)cc1OC)C(C(=O)NCC(=O)OCC)c1cccs1` (stereo not drawn), the Potency is 3.16 µM (active) in the experiment on SKOV3, 0.398 µM (active) in the experiment with Tov-21-G and 6.31 µM (active) with Tov112D.
For `O=c1cc(NCCCN[C@@H]2CCOc3c(Br)cc(Br)cc32)[nH]c2ccsc12`, in that order: “inactive”, “inactive” and “inactive”.
For `C=C1CC[C@@H](O)[C@]2(C)CC[C@H]3C(=C)C(=O)O[C@@H]3[C@@H]12`, in that order: “inactive”, “inactive” and “inactive”.
With `COCC(=O)NC/C=C/c1ccc2ncnc(Nc3ccc(Oc4ccc(C)nc4)c(C)c3)c2c1`, the Potency with SKOV3 is 31.6 µM (active). The Potency entry in the experiment on Tov-21-G and in the experiment on Tov112D was “inactive” in each case.
As to `Fc1ccc2c(CCNCc3cccc(OCC(F)(F)C(F)F)c3)c[nH]c2c1`, the Potency entry with SKOV3, in the experiment on Tov-21-G and in the experiment on Tov112D was “inactive” in each case.
Turning to `O=C(Cc1c(F)cccc1F)Nc1cc(OCc2ccc(Cl)cc2)ccn1`, the Potency entry with SKOV3, in the experiment on Tov-21-G and in the experiment with Tov112D was “inactive” in each case.
Consider `COc1cc(-c2nc(N[C@H](CO)Cc3ccccc3)ccc2C(=O)NCCOc2ccccc2)cc(OC)c1OC`, for which the Potency entry with SKOV3, in the experiment on Tov-21-G and with Tov112D was “inactive” throughout.
In the case of `COc1ccc(C#Cc2ccc(C(=O)N3CCC[C@@H](O)C3)c(F)c2)cc1`, the Potency with SKOV3 was 8.91 µM (active); in the experiment with Tov-21-G, 7.08 µM (active); in the experiment on Tov112D, 8.91 µM (active).
Consider `C=C1C(=O)OC2CC3(C)C(O)C(=O)C=C(C)C3CC12` (stereo not drawn), for which the Potency result in the experiment with SKOV3, in the experiment with Tov-21-G and with Tov112D was “inactive” in each case.
